Source: PubChem (several laboratories)
This is a sample that favours compounds with a hit; in the whole collection about 3.2% have one here.
EphB4 antag: EphB4-ephrin-B2 interaction antagonists, primary screen, biochemical, TNYL-RAW peptide probe, fluorescence polarization. Ephrin type-B receptor 4 (Homo sapiens), P54760. EphB4 LBD / TNYL-RAW-Alexa532 peptide. inhibition, % at 7 µM. 97,000 tested, 0.15% active;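 active means inhibition above the screen-wide mean inhibition plus 3 SD, cut at about 15% in these data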;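 further: 0% = DMSO wells and 100% = excess unlabeled TNYL-RAW peptide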
ERb coact inh: inhibitors of ERβ-SRC1 coactivator interaction, primary screen, biochemical, TR-FRET, ERβ LBD, SRC-1 peptide | inhibition, % at 25.6 µM | TR-FRET ER-beta LBD / SRC1-Cy5 peptide binding; receptor agonist-loaded with 1 µM estradiol | Estrogen receptor beta (Homo sapiens), Q92731 | AID 633, 2007 | 86,000 tested, 1.3% active;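 active means compounds whose percent inhibition of the receptor-coactivator binding signal exceeds about 50% in the single-dose screen, limit read from the data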;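 further: 0% = receptor plus peptide wells without compound and 100% = peptide-only wells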
Target sequence (Q92731 whole entry, looked up, the tested form may be a part): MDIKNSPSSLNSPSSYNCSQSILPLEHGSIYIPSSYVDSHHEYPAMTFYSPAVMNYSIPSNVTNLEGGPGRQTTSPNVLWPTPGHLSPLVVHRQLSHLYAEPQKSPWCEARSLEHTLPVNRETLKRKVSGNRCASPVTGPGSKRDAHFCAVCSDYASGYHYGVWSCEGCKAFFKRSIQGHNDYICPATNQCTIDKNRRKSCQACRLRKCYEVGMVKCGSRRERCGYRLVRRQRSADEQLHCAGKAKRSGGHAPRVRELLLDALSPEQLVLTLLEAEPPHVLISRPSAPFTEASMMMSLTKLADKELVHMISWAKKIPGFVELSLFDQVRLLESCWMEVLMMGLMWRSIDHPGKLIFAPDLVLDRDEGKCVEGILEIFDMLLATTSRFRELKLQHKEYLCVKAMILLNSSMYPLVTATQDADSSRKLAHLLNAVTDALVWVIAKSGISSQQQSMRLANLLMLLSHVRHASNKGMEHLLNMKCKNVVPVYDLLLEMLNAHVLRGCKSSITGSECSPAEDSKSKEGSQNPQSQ
ERa coact inh: ERα–SRC-1 coactivator interaction inhibitors, primary screen, biochemical, TR-FRET, ERα LBD, estradiol-bound; TR-FRET ER-alpha LBD / SRC-1 peptide; 86,000 tested, 1.7% active; AID 629, 2007; Estrogen receptor (Homo sapiens), P03372; inhibition, % at 25.6 µM; in the data active means inhibition above about 50%;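 further: 0% = receptor plus peptide control and 100% = peptide only without receptor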
MT1-MMP txn act: MT1-MMP promoter reporter activation – cell-based, luciferase luminescence, primary screen; HT1080 MT1-MMP promoter luciferase reporter, overnight; hits give high values; activation factor at 10 µM; 86,000 tested, 0.16% active;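 active means activation factor of at least 2 for MT1-MMP transcription at 10 µM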
Candida biofilm: clotrimazole potentiators killing Candida biofilms, primary screen, with clotrimazole, Alamar Blue; C. albicans biofilm + clotrimazole; inhibition, % at 6 µM; 85,000 tested, 0.14% active;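 active means inhibition above 20%; inactive means inhibition below 20%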;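 further: preformed 24 hr biofilms exposed to compound for 48 hr; 0% = biofilm without compound and 100% = blank killed by clotrimazole plus chlorhexidine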
ERa SRC1 pot: enhancers of ERα–SRC-1 coactivator binding, primary screen, biochemical, TR-FRET, ERα LBD, low estradiol | Estrogen receptor (Homo sapiens), P03372 | TR-FRET ERalpha-LBD/SRC-Cy5 coactivator binding, 2 h; 100 = basal binding, no effect | coactivator binding (% of control), % at 25.6 µM | 86,000 tested, 1.3% active | AID 639, 2007; in the data active means activity above about 200%;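 further: binding measured in presence of low estradiol as agonist stimulus; 0% = peptide alone without receptor and 100% = receptor with peptide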
* hit, by the source's call; nt = no result shown; [ ] = remark or other dose.

SMILES | EphB4 antag | ERb coact inh | ERa coact inh | MT1-MMP txn act | Candida biofilm | ERa SRC1 pot
Cn1c(SCC(=O)Nc2sccc2C#N)nnc1-c1ccccc1 | 4 | 46 | 53* | 1.1 | 8 | 29
CSc1nc2c(c(=O)[nH]1)C(c1cccs1)C1=C(CCCC1=O)N2 (stereo not drawn) | -3 | 56* | 44 | 1.2 | 2 | 74
CC(C)(C)OC(=O)N1CCC(c2cc(=O)n3[nH]c(-c4ccc(Cl)cc4)cc3n2)CC1 | -7 | 11 | 31 | nt | 6 | 251*[fluorescence artefact?]
CCCOC(=O)c1cc(-c2ccc(/C=C3/C(=O)N(C)C(=O)C(C#N)=C3C)o2)ccc1Cl | 5 | 67* | 83*[fluorescence artefact?] | 1 | 12 | 42
Cc1oc(C(=O)O)cc1COc1cccc2cccnc12 | -2 | 59*[fluorescence artefact?] | 20 | 1.1 | 3 | 99
COC(=O)c1oc2nc(C)cc(C)c2c1N | 8 | -7 | 57*[fluorescence artefact?] | 1 | 5 | 129
Cc1nn(C)c(C)c1CN(C)C(=O)c1cnn2c1NC(c1ccccc1)CC2C(F)(F)F (stereo not drawn) | -4 | 56* | 4 | 1 | 9 | 100
Cc1ccc(CN2C(=O)/C(=C3\SC(N4CCOCC4)=NC3=O)c3cc(Br)ccc32)cc1 | nt | 13 | 24 | 1.2 | 4 | 11
Cc1cc(C)cc(OCC(=O)NCCN2CCOCC2)c1 | -6 | 85*[fluorescence artefact?] | -10 | 1.2 | 4 | 112
CCc1ccc(NC(=O)c2noc3c2CCCCC3)cc1 | nt | 6 | 13 | 1.4 | -1 | 118
Cc1ccc(-n2ncc3c(=O)[nH]c(SCC(=O)N4CCC(C)CC4)nc32)cc1C | nt | 18 | 8 | 1.1 | 10 | 346*[fluorescence artefact?]
Cc1ccc(NC(=O)CS(=O)CC(=O)Nc2ccc3c(c2)OCO3)cc1Cl (stereo not drawn) | 2 | 12 | 31 | 1.1 | 9 | 103
O=C1CCC(=O)N1c1cccc(-c2nc3ccccc3o2)c1 | nt | -3 | -4 | 1.3 | 3 | 137
Cc1cc(OCC(=O)Nc2ccc3oc(-c4ccncc4)nc3c2)ccc1Cl | 2 | 36 | 47 | 1 | 11 | 204*[fluorescence artefact?]
Cc1ccc(-n2c(SCC(=O)Nc3ccc4c(c3)OCO4)nnc2-c2cccs2)cc1 | -6 | 39 | 85*[fluorescence artefact?] | 1.1 | -4 | 378*[fluorescence artefact?]
N/C(=N\OC(=O)CCCN1C(=O)c2ccccc2C1=O)c1ccc(Cl)cc1 | -6 | nt | nt | nt | nt | nt
COc1ccc2c(=O)c(-c3cnn(-c4ccccc4)c3)c(C)oc2c1 | -10 | -7 | 0 | 1.1 | -3 | 112
O=C(Cc1cccs1)Nc1nc2ccccc2s1 | 1 | 10 | 8 | 1.6 | -4 | 87
CCOC(=O)c1cnn2c(C(F)(F)F)cc(-c3ccccc3)nc12 | nt | -33 | -22 | 1 | 10 | 110
Cc1cccc(NC(=O)C2CCCN(c3nc(C)cc(C)n3)C2)c1 (stereo not drawn) | nt | -1 | 8 | 1 | 1 | 118
O=C(NCc1ccco1)C(c1ccco1)N(CCc1ccccc1)C(=O)Cn1nnc2ccccc21 (stereo not drawn) | 2 | 0 | 1 | 1 | 8 | 137
CCCN(CCC)S(=O)(=O)c1ccc(NC(=O)Cc2cccs2)cc1 | -2 | 48 | 63* | 1.4 | 2 | 79
O=C(O)CC(CC(=O)Nc1nncs1)c1ccccc1 (stereo not drawn) | 1 | -9 | -5 | 1.1 | 5 | 137
N#Cc1c(/N=C/c2ccco2)sc2c1CCC2 | -1 | 5 | -4 | 1.2 | 3 | 104
CCOC(=O)c1c(C)oc2c1c1c(c3ccccc32)OCN(Cc2cccnc2)C1 | 16* | 38 | 34 | 1.9 | 6 | 139
SMILES | EphB4 antag | ERb coact inh | ERa coact inh | MT1-MMP txn act | Candida biofilm | ERa SRC1 pot
CC1(C)CC(=O)C2=C(C1)Nc1ncnn1C2c1ccccn1 (stereo not drawn) | 2 | 1 | 0 | 1.2 | 3 | 112
CCCC(=O)NC(C)c1nc2ccccc2n1CC (stereo not drawn) | -9 | -11 | 82*[fluorescence artefact?] | 1.1 | 10 | 98
Cc1cccc(NC(=O)C2CCN(c3nc(C)cc(C)n3)CC2)c1 | nt | 55*[fluorescence artefact?] | 0 | 1.1 | 2 | 115
CCc1ccc(N(CC(=O)Nc2nc3ccc(C)cc3s2)S(=O)(=O)c2c(C)noc2C)cc1 | 1 | 13 | -3 | nt | 12 | 107
CCN1CCN(Cc2ccc(NC(=O)Nc3cccs3)cc2)CC1 | -4 | 72*[fluorescence artefact?] | 40 | 0.9 | 0 | 71
Cc1ccc2oc(=O)c3c4cc(O)c(O)cc4oc3c2c1 | nt | nt | nt | 1.2 | nt | nt
CCn1ncc(Br)c1C(=O)Nc1sc2c(c1C(N)=O)CCC2 | -6 | 8 | -4 | 0.9 | 3 | 157
Cc1cccc(-n2ncc3c(NCCc4ccc(S(N)(=O)=O)cc4)ncnc32)c1 | -5 | 6 | -6 | 1 | 10 | 95
Cc1cc2c(c(=O)n1Cc1ccc3c(c1)OCO3)C(c1cccnc1)C(C#N)=C(N)O2 (stereo not drawn) | -18 | 2 | 11 | 1 | 5 | 112
CCn1c(SCC(=O)N2CCCc3ccccc32)nnc1-c1cccs1 | 0 | -11 | -8 | 1.2 | -2 | 93
CS(=O)(=O)N1CCN(c2ccc(NC(=O)C(c3ccccc3)c3ccccc3)cc2)CC1 | 2 | -28 | -14 | 1.2 | 6 | 90
O=C(COc1ccc(Br)cc1)Nc1ccc(-c2nnc(-c3ccco3)o2)cc1 | -6 | 3 | 4 | 1.1 | 4 | 268*[fluorescence artefact?]
COC(=O)c1ccsc1NC(=O)CSc1nnnn1-c1ccccc1SC | 4 | -9 | -19 | 1.1 | 4 | 263*[fluorescence artefact?]
COc1cccc(C(=O)Oc2cc(-c3ccccc3)no2)c1 | -8 | -1 | -4 | 1.1 | 7 | 104
COc1ccc(-c2nn(C)c(=O)c3ccccc23)cc1NC(=O)Cn1nc(C)c2ccccc2c1=O | -8 | 50*[fluorescence artefact?] | 63* | 1.1 | 5 | 287*[fluorescence artefact?]
O=C(Nc1nc2ccccc2[nH]1)c1ccccc1 | 0 | -5 | -2 | nt | 9 | 107
CCNC(=O)[C@H](C)/C=C/C(NC(=O)OCc1ccccc1)c1ccc(C(=O)OC)cc1 (stereo partly drawn) | nt | nt | nt | 1.1 | nt | nt
COc1cccc2[nH]c3c(N4CCC(C)CC4)ncnc3c12 | 0 | 50*[fluorescence artefact?] | 37 | 1.1 | 9 | 61
COc1ccccc1-c1ccc(NC2CCCC2)nn1 | -3 | 23 | 14 | 2.1* | 7 | 81
CCc1nc(SCC(=O)N2CCc3ccccc32)c2oc3ccccc3c2n1 | nt | -2 | 21 | 1.2 | 4 | 147
COc1ccc(CCNC(=O)CS(=O)Cc2nc(-c3cccs3)oc2C)cc1OC (stereo not drawn) | -4 | -3 | -6 | 1.1 | 9 | 96
CCc1ccc(O)c(N=Cc2ccccc2O)c1 | 6 | -3 | 2 | 1.2 | 7 | 106
CC12CCCCC1(O)[N+](=O)C1=C(CCCC1)N2[O-] (stereo not drawn) | 0 | 66* | 39 | 1 | -3 | 68
O=C(NCc1ccccc1)c1ccc2c(c1)C(=O)N(Cc1ccncc1)C2=O | 2 | -17 | -1 | 1.2 | 7 | 106
